Molecules are shown by their SMILES. Calls of active or inactive are those of the source. How the source made its calls: active means hit-call score of the fitted dose curve at least 0.9, where 1 is the maximum; inactive means score below 0.9.

This experiment can be described thus: ATG_PBREM_CIS: Attagene CIS-FACTORIAL HepG2 Assay for human Phenobarbital-responsive Enhancer Module (PBREM) (AID 2282955). As to conditions: HepG2 PBREM cis-reporter, Attagene multiplexed transcription; actives raise or lower the signal. On the procedure: ATG_CIS is a cell-based, multiplexed-readout assay that uses HepG2, a human liver cell line, with measurements taken at 24 hours after chemical dosing in a 24-well plate.ATG_PBREM_CIS is one of 52 assay component(s) measured or calculated from the ATG_CIS assay. It is designed to make measurements of mRNA induction, a form of inducible reporter, as detected with fluorescence intensity signals by Reverse transcription polymerase chain reaction (RT-PCR) and Capillary electrophoresis technology.Data from the assay component ATG_PBREM_CIS was analyzed into 1 assay endpoint. This assay endpoint, ATG_PBREM_CIS, was analyzed with bidirectional fitting relative to DMSO as the negative control and baseline of activity. Using a type of inducible reporter, measures of mRNA for gain or loss-of-signal activity can be used to understand the reporter gene at the transcription factor-level as they relate to the gene NR1I3. Furthermore, this assay endpoint can be referred to as a primary readout, because this assay has produced multiple assay endpoints where this one serves a reporter gene function. To generalize the intended target to other relatable targets, this assay endpoint is annotated to the nuclear receptor intended target family, where the subfamily is non-steroidal.
Human liver HepG2 cells are transiently transfected with multiple reporter transcription units (MRTUs) in 6-well plates using FuGene 6 reagent (Roche; 3 ml FuGene/1 mg DNA). The MRTU constructs are regulated by a cis-regulating element (promoter). […] A major difference between the CIS and TRANS system is that in CIS activities of endogenous TFs are measured, whereas the TRANS assay evaluates changes in activities of exogenous, chimeric NR-Gal4 proteins. […] At the end of 24 hour incubation, total RNA was isolated using TriZol reagent (Invitrogen). The isolated RNA is then reverse-transcribed using oligo(dT) primer and Mo-MLV reverse transcriptase (Invitrogen) with DNAse I (Ambion) treatment for 30 min. The one-tenth of the produced cDNA was amplified by PCR using Taq DNA polymerase (Invitrogen) and two reporter sequence-specific primers. The PCR products were fluorescently labeled by primer extension with 6-arboxyfluorescein (6-FAM) 5'-labeled reporter sequence-specific primer (2 min at 95 C, 20 s at 68 C and 10 min at 72 C) and these products were digested with 5U of HpaI (New England Biolabs) for 2h at 37 C. The fragments were purified using Qiaquick PCR columns (Qiagen), analyzed on an ABI 3130xL genetic analyzer (Applied Biosystems) with peak positions identified by using a set of X-rhodamine (ROX)-labeled MapMarker1000 molecular weight standards (BioVentures). The raw capillary electrophoresis data was processed using Attagraph software (Attagene).
In the case of `CC=Cc1ccc2c(c1)OCO2`, the outcome was inactive.
Regarding `Cl/C=C\CCl`, the result was inactive.
Regarding `CCOP(=O)(OCC)OCC`, the result was inactive.
For `c1ccc(Nc2ccc3ccccc3c2)cc1` the value was “inactive”; for `NNc1ccccc1`, “inactive”; for `N#CC(c1ccccc1)c1ccccc1`, “inactive”.
In the case of `COC(=O)c1ccccc1S(=O)(=O)NC(=O)Nc1nc(C)cc(C)n1`, the result was inactive.
Under `BrCBr` stands “inactive”; under `c1ccc(P(c2ccccc2)c2ccccc2)cc1`, “inactive”; under `CC(O)CN(CC(C)O)CC(C)O` (stereo not given), “inactive”.
Under `CC(C)(Cl)Cl` stands “inactive”; under `C=CCN(CC=C)C(=O)C(Cl)Cl`, “inactive”; under `O=CNC(N1CCN(C(NC=O)C(Cl)(Cl)Cl)CC1)C(Cl)(Cl)Cl` (stereo not given), “inactive”.
For `CCC(=O)c1ccc(Cl)cc1` the value was “inactive”; for `CC1(C)C(=O)NC(=O)NC1=O`, “inactive”.
Take `O=P(O)(Oc1ccccc1)Oc1ccccc1`: the result was inactive.
In the case of `O=C(NC(=O)c1c(F)cccc1F)Nc1ccc(Oc2ccc(C(F)(F)F)cc2Cl)cc1F`, the outcome was inactive.
With `C=CC(=O)OCCO`, the outcome was inactive.
Under `Cc1ccccc1CCl` stands “inactive”.
For `Nc1ccc(Cl)c(Cl)c1` the value was “inactive”; for `CCC(C)(C)O`, “inactive”; for `Oc1ccc(Cl)cc1`, “inactive”.
For `CCCCOC(=O)CCC(=O)OCCCC` the value was “inactive”; for `C[C@]12CC[C@H](O)C[C@H]1CC[C@@H]1[C@@H]2C[C@@H](O)[C@]2(C)[C@@H](C3=CC(=O)OC3)CC[C@]12O`, “inactive”; for `O=C(O)COc1ccccc1`, “inactive”.
Regarding `CC(C)C#N`, the result was inactive.
Under `CC(C)CCCCCCCOP(=O)(Oc1ccccc1)Oc1ccccc1` stands “inactive”; under `c1ccc2c(c1)CCCC2`, “inactive”.
In the case of `C=Cc1cccc(CCl)c1`, the result was inactive.
As to `c1cc(OCC2CO2)ccc1Cc1ccc(OCC2CO2)cc1` (stereo not given), the result was inactive.
Under `O=C(O)C(Br)Br` stands “inactive”.
With `CC(C)(C)C(O)C(Oc1ccc(-c2ccccc2)cc1)n1cncn1` (stereo not given), the result was inactive.
Consider `Cc1ccc(N(SC(F)(Cl)Cl)S(=O)(=O)N(C)C)cc1`, for which the outcome was inactive.
Under `COc1cc(OC)c(OC)cc1C=O` stands “inactive”; under `N#CCNCC#N`, “inactive”.
Under `N#Cc1cc(I)c(O)c(I)c1` stands “inactive”.
For `CCOP(O)OCC`, the outcome was inactive.
For `S=c1[nH]c2ccccc2[nH]1` the value was “inactive”; for `CCC[N+](=O)[O-]`, “inactive”; for `CCOP(=O)(OCC)Oc1ccc([N+](=O)[O-])cc1`, “inactive”.
